The record followed here is PubChem BioAssay.

Some of the results follow. Inconclusive results are not listed. Calls of active or inactive are those of the source.

By inhibition is commonly meant the change of the read-out against control, counted positive when it falls.

Test [1] addresses Solute carrier family 12 member 5 (Homo sapiens) (UniProt Q9H2X9). Description: retest of KCC2 transport modulators without sodium – cell-based, HEK293 KCC2, thallium flux, secondary assay, confirmation (AID 1713). The settings on record: FluoZin2 fluorescence, at 10 µM, stronger effect = higher value.
Test [2] is described as follows: PubChem AID 1714.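 Further: raw slope of fluorescence over initial fluorescence between 10 and 20 s after thallium.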 As to conditions: HEK293-KCC2 + bumetanide/ouabain, thallium flux FluoZin2; at 10 µM; stronger effect = higher value.
Test [3] deals with Solute carrier family 12 member 5 (Homo sapiens) (UniProt Q9H2X9). Description: retest of KCC2 transport modulation, ouabain-free – cell-based, HEK293 KCC2, thallium flux, FluoZin2, secondary assay 2, confirmation (AID 1715;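 active means thallium flux slope more than 3 SD above or below the plate's solvent-only control mean, mostly below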;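 further: raw slope with 0.1% DMSO as baseline and bumetanide as block control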). The settings on record: HEK293-KCC2, thallium flux FluoZin2 fluorescence; at 10 µM; actives lie on both sides; F/F0 rise rate, 10–20 s post-thallium.
For test [4] the target is unchanged. Description: modulation of KCC2 thallium flux in HEK cells – cell-based, ouabain, retest, confirmation (AID 1717;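 active means thallium flux slope beyond 3 SD from same-plate DMSO control mean in most replicates, usually higher, sometimes lower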;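 further: slope of initial-normalized fluorescence between seconds 10 and 20 after thallium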). The settings on record: HEK293-KCC2, thallium flux FluoZin2 fluorescence, at 10 µM, bidirectional: low = inhibitor, high = activator.
Test [5] in a line: native HEK Tl+ uptake effects, second counter-screen – HEK cells, counterscreen 2, counter-screen for KCC2 modulator project, confirmation (AID 1718;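 active means thallium flux slope above the same plate's solvent-control mean plus 3 SD in both duplicate wells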;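 further: run without ouabain in cells lacking the KCC2 cotransporter; slope of fluorescence scaled to its starting value between 10 and 20 s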). The settings on record: HEK293 parental, thallium flux FluoZin-2 fluorescence slope; at 10 µM. (In general: A counterscreen serves to expose hits that act by an unwanted route or on another target.)
The nature of test [6]: compound effects on native HEK Tl+ uptake – HEK cells, counterscreen 1, counter-screen for KCC2 modulator project, confirmation (AID 1716;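 active means thallium flux rate significantly above the same plate's solvent-only control wells, beyond their mean plus 3 SD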). As to conditions: HEK293 parental cells, thallium flux FluoZin2, ouabain; at 10 µM; baseline-ratio fluorescence slope, 10–20 s after thallium.
A short description of test [7]: inhibitors of TNFa-induced NFkB p65 translocation, primary screen, imaging, HUVEC, MLSMR starter and 10KST1 sets (AID 438;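 active means inhibition above 20% together with a positive visual image hit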;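 further: compound added about 3h40 before a 20 min TNFalpha stimulation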;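 on inhibition: signal is the nuclear over cytoplasmic p65 intensity ratio per well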). The settings on record: HUVEC TNFa-induced p65 nuclear translocation; cell count: measured here: nuclei count (cytotoxicity indicator), at 2.08 µM; inhibition: at 2 µM, stronger effect = higher value, 0% TNFa-plus-vehicle, 100% no-TNFa wells.
Test [8] can be described thus: reduction of polyQ htt aggregates in cells – imaging, exon1htt(103Q)mCFP cells, high-content imaging, primary screen (AID 483;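 active means visual image review flags a hit and inhibition of aggregation exceeds 20%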;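 further: compound exposure lasted 3 days before fixation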;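 on nuclei count: percent of the per-plate median nuclei count of sample wells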). As to conditions: exon1htt(103Q)mCFP cell line, aggregate imaging, at 2 µM; inhibition of aggregation: stronger effect = higher value; nuclei count: measured here: cell count, toxicity.
The nature of test [9]: endothelial E-selectin expression blockers – imaging, HUVEC, immunofluorescence, MLSMR starter and 10KST1 sets, primary screen (AID 487;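 active means visually confirmed hit in the image check and inhibition above 20%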;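 on inhibition: signal is fraction of cell area covered by stained E-selectin grains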;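 on nuclei count: 100% = median nuclei count of all wells on the same plate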). As to conditions: HUVEC TNFalpha-induced E-selectin immunofluorescence imaging, at 2 µM; inhibition: stronger effect = higher value; nuclei count: measured here: cell number, toxicity.
Test [10] has as its target Voltage-gated potassium channel subunit beta-2 (Rattus norvegicus) (UniProt P62483). Put plainly: inhibitors of rat Kvbeta2 reductase activity – biochemical, NADPH fluorescence, primary screen (AID 622;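 active means fluorescence slope higher than the sample average by over 3 SD, cut at about -0.22 in these data, passing the limit was not always enough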;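 further: slope of raw intensity against log time taken from 70 to 1610 s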). The settings on record: recombinant KvBeta, 4-cyanobenzaldehyde reduction, at 10 µM, stronger effect = higher value.
Test [11] has the same target. Description: enhancers of rat Kvbeta2 NADPH turnover – biochemical, NADPH fluorescence, primary screen (AID 623;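 active means NADPH fluorescence slope more negative than the mean of all samples by about 3 SD, 99.7% confidence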;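 further: fluorescence intensity change per second fitted from 20 to 320 s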). As to conditions: Recombinant KvBeta, NADPH fluorescence decrease slope, 10 min; at 10 µM; stronger effect = lower value.
The target of test [12] is Alpha-2C adrenergic receptor (Homo sapiens) (UniProt P18825). Put plainly: compounds altering alpha2C-coupled GIRK flux – cell-based, HEK293 alpha2C/GIRK1/2, thallium flux, primary screen (AID 624;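 active means fluorescence slope after compound addition differing from the mean of all screened samples at 99.7% confidence, in either direction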;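 further: slope of fluorescence ratio to pre-addition baseline per second over 15 to 24 s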). The settings on record: thallium flux BTC fluorescence, at 10 µM, actives lie on both sides.
The nature of test [13]: inhibitors of larval lipid processing in zebrafish, primary screen, whole organism, PED6 fluorescence, gall bladder and intestine (AID 686;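 active means a full or partial loss of lipid-probe fluorescence in the fish gall bladder, intestine or both, judged by eye; inactive means no fluorescence loss, or compound toxic to the fish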;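 further: larvae 5 to 7 days old with five fish per well; signal comes from phospholipase A2 cleavage of quenched PED6 carried via bile; overnight exposure to compound and PED6 before scoring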). The settings on record: Zebrafish larvae PED6 lipid processing, fluorescence scoring; screened at 20 µM (by protocol).
A short description of test [14]: blockers of RIG-like receptor reporter activation – cell-based, Sendai virus stimulus, luciferase, 10K MLSCN set, TLR/RLR signaling modifier project, primary screen (AID 602276;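 active means inhibition at or above 50% at 10 µM; inactive means inhibition below 50%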;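 further: firefly luciferase from ISG56 promoter only with Renilla not read in this screen; 0% = Sendai virus plus DMSO and 100% = medium plus DMSO without virus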). As to conditions: HEK293 RL24 IRF3 luciferase reporter, at 10 µM, stronger effect = higher value. In general terms: In a reporter assay the amount or activity of a reporter protein is the signal.
Test [15] can be described thus: TLR3 IRF3 reporter activation blockers – cell-based, poly I:C stimulus, luciferase, 10K MLSCN set, primary screen (AID 602277;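 active means inhibition of the reporter signal at or above 50%; inactive means inhibition below 50%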). The settings on record: HEK293-TLR3 RL24 IRF3 luciferase reporter, at 10 µM, stronger effect = higher value.

Sequence of Solute carrier family 12 member 5 (Homo sapiens) (Q9H2X9 whole entry, looked up): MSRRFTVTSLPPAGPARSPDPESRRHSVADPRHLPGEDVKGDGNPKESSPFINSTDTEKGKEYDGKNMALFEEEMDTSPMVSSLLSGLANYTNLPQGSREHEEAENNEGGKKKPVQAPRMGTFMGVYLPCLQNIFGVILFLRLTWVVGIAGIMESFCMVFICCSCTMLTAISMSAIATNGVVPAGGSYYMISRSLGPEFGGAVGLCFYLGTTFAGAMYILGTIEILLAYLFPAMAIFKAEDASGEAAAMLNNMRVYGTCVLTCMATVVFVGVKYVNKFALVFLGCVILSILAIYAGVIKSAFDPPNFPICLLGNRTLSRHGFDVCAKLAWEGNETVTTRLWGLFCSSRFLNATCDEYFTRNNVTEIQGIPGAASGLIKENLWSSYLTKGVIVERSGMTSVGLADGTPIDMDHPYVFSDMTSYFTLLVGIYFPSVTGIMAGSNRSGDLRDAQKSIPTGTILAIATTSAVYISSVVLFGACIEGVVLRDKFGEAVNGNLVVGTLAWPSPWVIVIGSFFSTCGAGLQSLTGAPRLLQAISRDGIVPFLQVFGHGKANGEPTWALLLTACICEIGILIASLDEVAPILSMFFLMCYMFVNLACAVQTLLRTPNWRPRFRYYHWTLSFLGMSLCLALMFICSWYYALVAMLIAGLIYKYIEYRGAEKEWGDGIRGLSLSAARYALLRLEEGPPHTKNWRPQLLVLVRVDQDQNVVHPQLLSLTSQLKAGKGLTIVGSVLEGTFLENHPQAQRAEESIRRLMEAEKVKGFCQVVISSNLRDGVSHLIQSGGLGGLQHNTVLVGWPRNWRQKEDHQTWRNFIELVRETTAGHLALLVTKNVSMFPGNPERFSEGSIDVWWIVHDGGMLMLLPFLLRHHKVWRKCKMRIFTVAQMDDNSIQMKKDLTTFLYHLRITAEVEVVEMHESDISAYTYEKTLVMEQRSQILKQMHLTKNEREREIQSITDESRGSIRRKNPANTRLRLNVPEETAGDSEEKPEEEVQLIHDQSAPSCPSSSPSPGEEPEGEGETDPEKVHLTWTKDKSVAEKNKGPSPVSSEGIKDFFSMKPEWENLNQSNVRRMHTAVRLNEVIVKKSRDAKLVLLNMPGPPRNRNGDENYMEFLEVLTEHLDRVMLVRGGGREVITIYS
Sequence of Voltage-gated potassium channel subunit beta-2 (Rattus norvegicus) (P62483 whole entry, looked up): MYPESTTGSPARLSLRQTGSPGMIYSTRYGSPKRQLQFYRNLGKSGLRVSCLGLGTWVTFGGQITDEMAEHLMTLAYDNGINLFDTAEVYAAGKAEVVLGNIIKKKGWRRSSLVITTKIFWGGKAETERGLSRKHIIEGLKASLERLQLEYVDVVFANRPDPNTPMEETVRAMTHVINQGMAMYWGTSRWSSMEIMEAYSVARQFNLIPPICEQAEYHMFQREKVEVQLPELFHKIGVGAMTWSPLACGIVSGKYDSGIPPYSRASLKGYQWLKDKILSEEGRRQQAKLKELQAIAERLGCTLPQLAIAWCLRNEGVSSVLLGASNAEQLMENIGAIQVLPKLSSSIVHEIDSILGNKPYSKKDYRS
Sequence of Alpha-2C adrenergic receptor (Homo sapiens) (P18825 whole entry, looked up): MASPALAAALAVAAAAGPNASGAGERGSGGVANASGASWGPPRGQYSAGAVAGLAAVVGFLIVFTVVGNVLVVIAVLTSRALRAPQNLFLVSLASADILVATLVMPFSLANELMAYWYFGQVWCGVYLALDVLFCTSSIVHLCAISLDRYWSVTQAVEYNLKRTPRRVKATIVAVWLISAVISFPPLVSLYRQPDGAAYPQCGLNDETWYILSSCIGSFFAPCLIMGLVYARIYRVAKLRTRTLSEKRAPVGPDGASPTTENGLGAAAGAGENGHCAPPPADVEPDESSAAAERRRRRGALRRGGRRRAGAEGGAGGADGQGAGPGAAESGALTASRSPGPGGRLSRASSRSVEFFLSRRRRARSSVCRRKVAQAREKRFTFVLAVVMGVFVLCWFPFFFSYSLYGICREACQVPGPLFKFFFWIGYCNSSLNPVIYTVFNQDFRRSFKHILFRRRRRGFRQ

`CC1CCCCN1S(=O)(=O)c1ccc(C(=O)Nc2nnc(-c3cccs3)o2)cc1` (stereo not drawn): the normalised thallium flux (F/F0 slope) in test [1] was 0.0106 (inactive). For the same compound, the normalized thallium flux in [2] was 0.0292 (active); in test [3], 0.033 (inactive). Besides, the raw Tl+ flux slope (below DMSO = inhibition, above = activation) in test [4] was 0.0294 (active). In addition, the thallium flux slope in test [5] was 0.0123 (inactive).
Turning to `O=C(CSc1ccc(-c2cccs2)nn1)Nc1ccccc1F`, the normalised thallium flux (F/F0 slope) in [1] was 0.00973 (inactive). The normalized thallium flux in test [2] is 0.00689 (inactive). For the same compound, the thallium flux rate (normalised fluorescence) in test [6] was 0.00368 (inactive). For the same compound, the raw Tl+ flux slope (below DMSO = inhibition, above = activation) in test [4] was 0.017 (active). For the same compound, the thallium flux slope in [5] was 0.0107 (inactive).
The corresponding values for `O=C(c1cc(-c2ccc(O)cc2)on1)N1CCCc2ccccc21` are 0.00967 (inactive), 0.00639 (inactive), 0.00346 (inactive), 0.0175 (active) and 0.0111 (inactive).
On to `O=S(=O)(c1cccc(S(=O)(=O)N2CCC(n3nnc4ccccc43)CC2)c1)N1CCCCC1`, for which, in [1], the normalised thallium flux (F/F0 slope) is 0.00996 (inactive). The normalized thallium flux in test [2] is 0.00678 (inactive). Also, the thallium flux rate (normalised fluorescence) in [6] is 0.00751 (inactive). In addition, in [4], the raw Tl+ flux slope (below DMSO = inhibition, above = activation) was 0.0174 (active).
Take `COc1ccccc1-n1cnc2cc(NS(=O)(=O)c3ccccc3)ccc21`: in test [7], the cell count was found to be 720. The inhibition in [7] is -12.5% (inactive); in test [9], -14.6% (inactive); in test [14], -18.8% (inactive); in test [15] it was 98.4% (active). For the same compound, in [8], the inhibition of aggregation was 1.2% (inactive). Also, the nuclei count is 90.2% in [8] and 108% in [9]. In [10], the fluorescence slope was -0.46 (inactive). For the same compound, the NADPH fluorescence slope in test [11] is -1.9e-05 (inactive). For the same compound, the slope in [12] is 0.00351 (inactive). In test [13], the compound was called inactive. Besides, in test [1], the normalised thallium flux (F/F0 slope) is 0.00507 (inactive). Also, the normalized thallium flux is 0.00527 (inactive) in test [2] and 0.0252 (active) in [3]. Further, the thallium flux rate (normalised fluorescence) in test [6] was 0.0068 (inactive). Also, the thallium flux slope in test [5] was 0.00966 (inactive).
Take `Oc1c(Cl)cc(Cl)c(Cl)c1Cc1c(O)c(Cl)cc(Cl)c1Cl`: in [1], the normalised thallium flux (F/F0 slope) is 0.0104 (inactive). Further, the normalized thallium flux was 0.0366 (active) in test [2] and 0.0364 (inactive) in test [3]. In addition, the thallium flux slope in test [5] is 0.0102 (inactive).
`CS(=O)(=O)N(CC(=O)N1CCN(c2ccc(F)cc2)CC1)C1CCCCC1`: in test [1], the normalised thallium flux (F/F0 slope) is 0.00629 (inactive). Also, the normalized thallium flux in test [2] was 0.00489 (inactive). For the same compound, the thallium flux rate (normalised fluorescence) in test [6] is 0.00762 (inactive). In addition, in [4], the raw Tl+ flux slope (below DMSO = inhibition, above = activation) is 0.0176 (active). In addition, the thallium flux slope in test [5] is 0.0102 (inactive).
In the case of `CCCCn1c(SCC(=O)NCC2CCCO2)nc2ccc(N3CCOCC3)cc2c1=O` (stereo not drawn), the normalised thallium flux (F/F0 slope) in [1] was 0.0177 (inactive). Also, the normalized thallium flux in test [2] was 0.0198 (active). The thallium flux rate (normalised fluorescence) in test [6] was 0.0094 (active). Further, in test [4], the raw Tl+ flux slope (below DMSO = inhibition, above = activation) is 0.0187 (active). In [5], the thallium flux slope is 0.013 (active).
For `COCCn1c(C)cc(C(=O)CSc2ncnc3sc4c(c23)CCC4)c1C`, the normalised thallium flux (F/F0 slope) in [1] was 0.0102 (inactive). For the same compound, the normalized thallium flux in test [2] is 0.013 (active); in [3], 0.0342 (inactive). Moreover, in test [5], the thallium flux slope is 0.0112 (inactive).
Regarding `Cc1cc(C(=O)NNC(=S)Nc2ccccc2C)cs1`, in test [1], the normalised thallium flux (F/F0 slope) was 0.00983 (inactive). Further, the normalized thallium flux in test [2] was 0.0117 (active); in [3], 0.0323 (inactive). Moreover, in [4], the raw Tl+ flux slope (below DMSO = inhibition, above = activation) was 0.0239 (inactive). In addition, in test [5], the thallium flux slope is 0.0109 (inactive).
Turning to `Cn1c(C(=O)NCCc2ccsc2)cc2c(=O)n(C)c3ccccc3c21`, the normalised thallium flux (F/F0 slope) in test [1] was 0.00557 (inactive). The normalized thallium flux in test [2] was 0.00386 (inactive). In addition, the raw Tl+ flux slope (below DMSO = inhibition, above = activation) in [4] is 0.0126 (active). Further, the thallium flux slope in [5] is 0.00931 (inactive).
As for `COC(=O)c1sc(NC(=S)NC(=O)c2ccc(C)cc2)nc1C`, the normalised thallium flux (F/F0 slope) in [1] is 0.0256 (active). Further, the normalized thallium flux in test [2] is 0.104 (active). Also, in test [6], the thallium flux rate (normalised fluorescence) is 0.0618 (active). Also, in test [4], the raw Tl+ flux slope (below DMSO = inhibition, above = activation) was 0.0617 (active). The thallium flux slope in [5] is 0.0234 (active).
